Experimental data reported in ChEMBL document CHEMBL3988442, “University of Dundee, Small-Polar-MMV Screening Library” (2021).
In all, about 48,000 compounds went through this assay and about 13,000 (27%) showed an effect of 50% or more. The list shows a part of the results.

What follows are compounds tested on Wolbachia pipientis (assay: Anti-Wolbachia Cell-Based Screen). Settings: 5 µM.
Assay type: functional
Design: scale not given: in the data most compounds retested in dose-response had high values

Row | Compound | Percent Effect [%]
1 | Cc1noc(C)c1C(=O)NCC(c1ccc(F)cc1)N(C)C (stereo not given) | -4.601
2 | Cc1nccn1CCC1CCN(C(=O)C2CC3(CCNCC3)CN2)CC1 (stereo not given) | 104.8
3 | CC(C)C(=O)N1CCC(C2C(=O)Nc3ccccc32)CC1 (stereo not given) | -15.74
4 | Cc1nn(C)cc1CNCc1ccc(N(C)C)cc1 | 119.7
5 | CN(C1CCc2ccccc2C1)S(C)(=O)=O (stereo not given) | -5.064
6 | O=C(O)C[C@@H]1CCN(C(=O)c2cccs2)C[C@@H]1CCN1CCCCC1 | -8.603
7 | CN(Cc1ccccc1)C1(C(=O)NCC(N)=O)Cc2ccccc2C1 | -1.712
8 | C[C@@H]1CN(C2(C(=O)N3CCCCCC3)Cc3ccccc3C2)C[C@H](C)O1 | 10.21
9 | Cc1c(Cl)cccc1NC(=O)Cn1cc(C(=O)O)ccc1=O | 1.545
10 | CCC(NC(=O)c1cnc(N(C)C)nc1C)c1ccncc1 (stereo not given) | -21.92
11 | Cc1ccn(CCC(=O)N2CCOC(c3nc(-c4cccs4)no3)C2)n1 (stereo not given) | -6.468
12 | CCc1cc(CNC(=O)Nc2cc(F)cc(N3CCCC3)c2)on1 | -27.71
13 | Cc1nc(CN2C[C@@H](CN3CCOCC3)[C@@H](CO)C2)c2ccccn12 | 6.539
14 | Cc1noc(C)c1C(=O)NCCN1CCOCC1 | 15.76
15 | COCCN(CC1CC1)c1nc(CCN)nc2ccccc12 | 101.5
16 | O=S(=O)(c1ccc(Cl)s1)N1CCCn2ncnc21 | 95.01
17 | COc1ccc2c(ccn2CCC(=O)/N=c2\[nH]nc(C3CCCO3)s2)c1 (stereo not given) | 126.4
18 | Cc1nccn1CCCn1cncc1-c1ccc2c(c1)CCC(C)N2C.Cl (stereo not given) | 102.7

Row | Compound | Percent Effect [%]
19 | CC(=O)N(Cc1ncc(C)o1)C1CCN(Cc2csc(C)n2)C1 (stereo not given) | 123.5
20 | Cn1nc2c(cc1=O)CN(Cc1nc(-c3ccoc3)no1)CC2 | -6.043
21 | CC(C)c1ncc(CN2C[C@@H](CN3CCCC3)[C@@H](CO)C2)cn1 | -18.71
22 | Cn1ncc2c(=O)[nH]c(CN3CCCC3Cc3ccc(F)cc3)nc21 (stereo not given) | 116
23 | COc1c(CNCc2cccnc2N2CCN(C)CC2)c(C)nn1C | 102
24 | O=C(c1cc(F)cc(F)c1)N1CCC2(CC1)CC2 | 32.79
25 | CCc1nc2n(n1)CCCC2NC(=O)Nc1cccc(F)c1F (stereo not given) | -21.46
26 | CCc1cnc(C)nc1NCCSc1nnc(C)n1CC | -6.357
27 | CC[C@H]1COCCN1C(=O)c1ccc(OC)c(N2CCOCC2)c1 | 7.42
28 | CC1CCCN(S(=O)(=O)N2CCOC3(CCCC3)C2)C1 (stereo not given) | 2.449
29 | O=c1[nH]c(NCc2cccc(OC(F)F)c2)nc2c1CCNC2 | -5.963
30 | CCCN(CC(=O)OC)S(=O)(=O)c1cnc2c(c1)c(C)nn2C | 9.963
31 | CN(C)[C@H]1CCCCN(C(=O)CCc2csc(N)n2)C1 | -1.322
32 | Cc1ccc(C(=O)Nc2ccc(OC3CCN(C)CC3)cc2)c(C)c1 | 4.12
33 | Cc1nc(COCC2CN(C(=O)N(C)C)Cc3nccn3C2)cs1.O=C(O)C(F)(F)F (stereo not given) | 91.86
34 | N#CC1(NC(=O)Cn2nnc(-c3cc4ccccc4o3)n2)CCCC1 | 6.129
35 | O=C1CCC(C(=O)N(Cc2ccsc2)CC2CCCO2)=NN1 (stereo not given) | 39.45
